In PubChem BioAssay (NCATS):
Results filed as inconclusive are left out. Activity calls are given as the source filed them. Calls follow the shape of the dose curve; as a rule, active = well fitted curve in the direction sought with a large enough effect; inconclusive = small, poorly fitted or top-dose-only effect, or another doubt; inactive = no such curve, though single readings can be large; an effect the other way counts as inactive or inconclusive.

Experiments:
[1] = qHTS of pediatric cancer cell lines to identify multiple opportunities for drug repurposing: Primary screen for TC32 cells (AID 1347089); also: nearly all actives have a fitted effect of over 60% in size
Procedure, shortened: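 Measured quantity: luminescence from CellTiter-Glo, reflecting metabolically active TC32 cells following 48 h of compound. Curves came straight from multi-point titrations, with 8 or 11 points in primary and 11 in confirmatory screening.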

[2] = qHTS of pediatric cancer cell lines to identify multiple opportunities for drug repurposing: Primary screen for DAOY cells (AID 1347090); also: series mostly up to about 46 µM; nearly all actives have a fitted effect of over 55% in size
Procedure, shortened: (§1)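 Viability measured as metabolically active cells via CellTiter-Glo luminescence following 48 hours of compound exposure, 11-point dilutions in confirmatory testing. 500-1,000 cells/well plated 5 hours before dosing; controls were DMSO and 2.3 µM bortezomib.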

[3] = qHTS of pediatric cancer cell lines to identify multiple opportunities for drug repurposing: Primary screen for SJ-GBM2 cells (AID 1347091)
Procedure, shortened: as §1

[4] = qHTS of pediatric cancer cell lines to identify multiple opportunities for drug repurposing: Primary screen for A673 cells (AID 1347092); also: nearly all actives have a fitted effect of over 45% in size
Procedure, shortened: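 Cells are plated, rested 5 h, dosed by pintool, incubated 48 h, then lysed with CellTiter-Glo and read by luminescence. DMSO is the neutral control; bortezomib at 2.3 uM final is the positive control.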

[5] = qHTS of pediatric cancer cell lines to identify multiple opportunities for drug repurposing: Primary screen for SK-N-MC cells (AID 1347093); also: series mostly up to about 46 µM
Procedure, shortened: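 Metabolically active cells were quantified by ATP-dependent luminescence (CellTiter-Glo, 15 min at room temperature) following 48 h treatment. Cells had been plated at 500-1,000 per well and settled for 5 h beforehand.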

[6] = qHTS of pediatric cancer cell lines to identify multiple opportunities for drug repurposing: Primary screen for BT-37 cells (AID 1347094); also: series mostly up to about 57 µM
Procedure, shortened: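 Luminescence from CellTiter-Glo served as readout of metabolically active cells after 48 h compound exposure. Titrations: MIPE 11-point, from 0.78 nM; NPC 8-point, from 0.59 nM (final). Concentration-response curves came straight from the primary screen.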

Measured: Potency

CNC(=O)c1c(I)c(NC(C)=O)c(I)c(C(=O)O)c1I
inactive: [1] | [2] | [3] | [4] | [5] | [6]

Cc1cc(=O)oc2cc(O[C@@H]3SC[C@@H](O)[C@H](O)[C@H]3O)ccc12
inactive: [1] | [2] | [3] | [4] | [5] | [6]

C[C@@H]1CCC[C@H](C)N1CCCC(O)(c1ccccc1)c1ccccn1 (some centres undefined)
inactive: [1] | [2] | [3] | [4] | [5] | [6]

O=C(NN1CCCC1)NS(=O)(=O)c1ccc(Cl)cc1
inactive: [1] | [2] | [3] | [4] | [5] | [6]

Cc1onc(-c2c(Cl)cccc2Cl)c1C(=O)Cl
inactive: [1] | [2] | [3] | [4] | [5] | [6]

O=C(CCCCCCCCC#CI)Oc1ccccc1
inactive: [1] | [2] | [3] | [4] | [5] | [6]

CC(C)(C)C(O)/C=C/c1ccc2c(c1)OCO2 (centres undefined)
inactive: [1] | [2] | [3] | [4] | [5] | [6]

NC(=O)COCCN1CCN(C(c2ccccc2)c2ccc(Cl)cc2)CC1 (centres undefined)
inactive: [1] | [2] | [3] | [4] | [5] | [6]

O=C(O)Cn1cnnn1
inactive: [1] | [2] | [3] | [4] | [5] | [6]

CC(=O)O[C@H]1CC[C@@]2(C)C(=CC[C@@H]3[C@@H]2CC[C@]2(C)C(C(C)=O)=CC[C@@H]32)C1
inactive: [1] | [2] | [3] | [4] | [5] | [6]

CCN(CC)CC(=O)Nc1c(C)cccc1C(=O)OC
inactive: [1] | [2] | [3] | [4] | [5] | [6]

C[C@@H]1C[C@H]2[C@@H]3CCC4=CC(=O)C=C[C@]4(C)[C@@]3(F)[C@@H](O)C[C@]2(C)[C@@]1(O)C(=O)COC(=O)c1ccncc1
inactive: [1] | [2] | [3] | [4] | [5] | [6]

O=C(O)[C@H](O)[C@@H](O)[C@H](O[C@@H]1O[C@H](CO)[C@H](O)[C@H](O)[C@H]1O)[C@H](O)CO
inactive: [1] | [2] | [3] | [4] | [5] | [6]

OCCCc1ccccc1
inactive: [1] | [2] | [3] | [4] | [5] | [6]

C=CCOc1cc(Cl)ccc1C(=O)NCCN(CC)CC
inactive: [1] | [2] | [3] | [4] | [5] | [6]

CC(C)(C)c1nnc(NS(=O)(=O)c2ccccc2)s1
inactive: [1] | [2] | [3] | [4] | [5] | [6]

CCOC(=O)C(=O)CCc1ccccc1
inactive: [1] | [2] | [3] | [4] | [5] | [6]

CCCC(=O)Nc1ccc(O)c(C(C)=O)c1
inactive: [1] | [2] | [3] | [4] | [5] | [6]

CCCc1c2oc(C(=O)O)cc(=O)c2cc2c(=O)cc(C(=O)O)n(CC)c12
inactive: [1] | [2] | [3] | [4] | [6]

CC(C)(C)c1cc(C=O)cc(C(C)(C)C)c1O
inactive: [1] | [2] | [3] | [4] | [6]

CCOC(=O)c1ccc(NC(=O)CN2CCCCC2)cc1
inactive: [1] | [2] | [3] | [4] | [5] | [6]

COc1cc2c(cc1OC)C(=O)CC2
inactive: [1] | [2] | [3] | [4] | [6]

COc1c(N2C[C@@H]3CCCN[C@@H]3C2)c(F)cc2c(=O)c(C(=O)O)cn(C3CC3)c12
inactive: [1] | [2] | [3] | [4] | [6]

CCN(CC)CCN
inactive: [1] | [2] | [3] | [4] | [6]

O=C(O)c1ccc(OCCN2CCCCC2)cc1
inactive: [1] | [2] | [3] | [4] | [6]

CCOC(=O)c1cc(=O)c2c(OCC(COc3cccc4oc(C(=O)OCC)cc(=O)c34)OC(=O)[C@@H](N)CCCCN)cccc2o1
inactive: [1] | [2] | [3] | [4] | [6]

O=C1[C@@H]2[C@H]3CC[C@H](C3)[C@@H]2C(=O)N1CCCCN1CCN(c2ncccn2)CC1
inactive: [1] | [2] | [3] | [4] | [6]

CC(C)C[C@H](NC(=O)CNC(=O)[C@H](Cc1ccc(O)cc1)NC(=O)[C@H](CO)NC(=O)[C@H](Cc1c[nH]c2ccccc12)NC(=O)[C@H](Cc1cnc[nH]1)NC(=O)[C@@H]1CCC(=O)N1)C(=O)N[C@@H](CCCN=C(N)N)C(=O)N1CCC[C@H]1C(=O)NCC(N)=O (stereo in doubt)
inactive: [1] | [2] | [3] | [4] | [6]
